The nature of test [1]: A CellTox Green Cytotoxicity Assay to monitor cytotoxicity in HEK293 cells - 40 hour (AID 1224871). Further: nearly all actives have a fitted effect of over 45% in size. In short, it runs like this: (§1)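 Fluorescence from a DNA-binding dye excluded by viable cells was measured repeatedly in the same HEK293 wells (600 cells/well) during continuous compound exposure at 37 C. Each assay gives one read point: 0, 8, 16, 24, 32 or 40 h.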
The nature of test [2]: qHTS RealTime-Glo MT Cell Viability Assay in HEK293 cells - 16 hour (AID 1224872). Further: top concentration of the series differs between compounds; nearly all actives have a fitted effect of over 50% in size. In short, it runs like this:
(§2)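 Nonlytic real-time viability readout: viable cells convert prosubstrate to NanoLuc substrate, giving luminescence proportional to live cell number. HEK293, 600 cells/well, compound added after 5 h, continuous culture at 37 C.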
(In general: qHTS replaces the single test concentration by a dilution series.)

Test [3] can be described thus: qHTS RealTime-Glo MT Cell Viability Assay in HepG2 cells - 8 hour (AID 1224873). Further: nearly all actives have a fitted effect of over 55% in size. In short, it runs like this:
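Real-time viability: cells seeded at 600 per well together with NanoLuc and cell-permeant prosubstrate, compounds added after 5 h incubation. Luminescence tracked at 0, 8, 16, 24, 32 and 40 h of exposure.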

Test [4] in a line: qHTS RealTime-Glo MT Cell Viability Assay in HEK293 cells - 40 hour (AID 1224874). Further: nearly all actives have a fitted effect of over 50% in size. To be noted: RealTime-Glo luminescence; max response: active compounds read low. In short, it runs like this: (§3)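 Luminescence, which tracks viable cell number through reduction of the prosubstrate to a NanoLuc substrate, was read over continuous 37 C culture. Cells (600/well) were premixed with reagent and rested 5 h before 23 nL of compound in DMSO was pinned.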

A short description of test [5]: A CellTox Green Cytotoxicity Assay to monitor cytotoxicity in HEK293 cells - 24 hour (AID 1224875). Further: series mostly up to about 77 µM; nearly all actives have a fitted effect of over 45% in size. In short, it runs like this:
as §1

The nature of test [6]: qHTS RealTime-Glo MT Cell Viability Assay in HepG2 cells - 32 hour (AID 1224877). Further: nearly all actives have a fitted effect of over 55% in size. The essentials:
(§4)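 Luminescence read-out: viable HepG2 cells reduce a prosubstrate to a NanoLuc substrate, giving a signal proportional to live cell number. Reads taken at 0, 8, 16, 24, 32 and 40 h of compound exposure at 37 C.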

Test [7] can be described thus: qHTS RealTime-Glo MT Cell Viability Assay in HEK293 cells - 0 hour (AID 1224880). Further: top concentration of the series differs between compounds; nearly all actives have a fitted effect of over 45% in size. The essentials: as §3
Test [8] can be described thus: A CellTox Green Cytotoxicity Assay to monitor cytotoxicity in HEK293 cells - 32 hour (AID 1224881). Further: nearly all actives have a fitted effect of over 40% in size. In short, it runs like this:
as §1

A short description of test [9]: A CellTox Green Cytotoxicity Assay to monitor cytotoxicity in HEK293 cells - 8 hour (AID 1224884). Further: nearly all actives have a fitted effect of over 35% in size. In short, it runs like this: as §1
Test [10] is described as follows: qHTS RealTime-Glo MT Cell Viability Assay in HepG2 cells - 16 hour (AID 1224885). Further: nearly all actives have a fitted effect of over 50% in size. The essentials: as §4
Test [11] in a line: qHTS RealTime-Glo MT Cell Viability Assay in HEK293 cells - 24 hour (AID 1224886). Further: top concentration of the series differs between compounds; nearly all actives have a fitted effect of over 50% in size. The essentials:
as §2

A short description of test [12]: qHTS RealTime-Glo MT Cell Viability Assay in HEK293 cells - 8 hour (AID 1224887). In short, it runs like this: as §3
The nature of test [13]: qHTS RealTime-Glo MT Cell Viability Assay in HepG2 cells - 0 hour (AID 1224889). Further: nearly all actives have a fitted effect of over 50% in size. In short, it runs like this:
as §4

Test [14] is described as follows: A CellTox Green Cytotoxicity Assay to monitor cytotoxicity in HepG2 cells - 16 hour (AID 1224876). Further: nearly all actives have a fitted effect of over 45% in size. In short, it runs like this: (§5)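 Real-time cytotoxicity: fluorescence of a cell-impermeant cyanine dye binding DNA of dead HepG2 cells, measured repeatedly (0–40 h) during compound exposure at 37 C. Cells seeded 600/well with reagent, dosed after 5 h.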
Test [15] is described as follows: A CellTox Green Cytotoxicity Assay to monitor cytotoxicity in HepG2 cells - 24 hour (AID 1224878). Further: nearly all actives have a fitted effect of over 45% in size. The essentials: as §5
Test [16] is described as follows: A CellTox Green Cytotoxicity Assay to monitor cytotoxicity in HepG2 cells - 40 hour (AID 1224879). Further: nearly all actives have a fitted effect of over 40% in size. Further: potency means the concentration at half of the fitted maximal effect. In short, it runs like this: as §5
Test [17] in a line: A CellTox Green Cytotoxicity Assay to monitor cytotoxicity in HepG2 cells - 32 hour (AID 1224883). Further: nearly all actives have a fitted effect of over 50% in size. In short, it runs like this: as §5
Test [18] is described as follows: A CellTox Green Cytotoxicity Assay to monitor cytotoxicity in HepG2 cells - 8 hour (AID 1224890). Further: nearly all actives have a fitted effect of over 45% in size. The essentials:
as §5

Test [19] is described as follows: A CellTox Green Cytotoxicity Assay to monitor cytotoxicity in HepG2 cells - 0 hour (AID 1224882). Further: nearly all actives have a fitted effect of over 35% in size. The essentials:
as §5

Test [20] in a line: A CellTox Green Cytotoxicity Assay to monitor cytotoxicity in HEK293 cells - 16 hour (AID 1224888). Further: nearly all actives have a fitted effect of over 35% in size. In short, it runs like this: as §1

In PubChem BioAssay (Tox21) one finds Potency, outcome and max response data, which are given here for eight compounds.

Unmarked numbers belong to inactive results. Inconclusive results are not listed. The source made the active and inactive calls. The call rests on the fitted dose curve; in most records, active means well fitted curve in the direction sought with a large enough effect in the repeat runs; inconclusive means weak or mixed curves; inactive means no such curve, though single readings can be large; an effect the other way counts as inactive or inconclusive.
On the % scale 0 is the no-effect control and ±100 the full control effect.

Take `CCCCCOc1ccc(C2SC(=O)NC2=O)cc1OCC` (stereo unspecified): the Potency result in test [1], in test [2], in test [5], in test [6], in [8] and in test [9] was “inactive” each time. The Potency result in [11], in [12] and in test [13] was “inactive” each time. For the same compound, the call in [3], in test [7] and in test [10] was inactive. For the same compound, the max response in test [4] was -9.78%.

Regarding `CN1[C@@H]2CC[C@H]1CC(OC(=O)c1c[nH]c3ccccc13)C2` (stereo partly specified), the Potency entry in test [1], in [2], in test [14], in test [6], in test [15] and in [16] was “inactive” throughout. Moreover, the Potency result in [8], in [17], in test [9], in test [11], in test [12] and in [13] was “inactive” throughout. Moreover, the Potency result in [18] is “inactive”. The outcome in [3], in test [7] and in test [10] was inactive. Further, the max response in test [4] was 4.75%.

Take `CCOC(=O)CS`: the Potency result in [1], in test [2], in test [5], in test [14], in test [15] and in test [9] was “inactive” each time. Also, the Potency result in test [11], in test [12], in [13] and in test [18] was “inactive” throughout. For the same compound, the compound was called inactive in test [3], in test [7] and in test [10]. In test [4], the max response is -5.88%.

`NCCC(O)(P(=O)(O)O)P(=O)(O)O`: the Potency result in test [1], in test [2], in test [14], in [6], in test [15] and in test [16] was “inactive” each time. Further, the Potency result in test [8], in test [19], in test [17], in test [9], in test [11] and in test [12] was “inactive” throughout. Further, the Potency entry in test [20], in test [13] and in [18] was “inactive” throughout. For the same compound, the call in test [3], in [7] and in test [10] was inactive. Moreover, the max response in test [4] is 3.89%.

As for `CN1CCN(C2=Nc3ccccc3Oc3ccc(Cl)cc32)CC1`, the Potency entry in test [1], in test [2], in test [5], in test [14], in test [6] and in [8] was “inactive” in each case. Also, the Potency entry in test [19], in test [9], in test [11], in test [12], in [20] and in test [13] was “inactive” throughout. In [18], the Potency entry was “inactive”. For the same compound, the outcome in test [3], in test [7] and in test [10] was inactive. In addition, the max response in test [4] is -25.8%. For the same compound, in [16], the Potency is 19 µM (active).

For `CCCCC(=O)O[C@]1(C(=O)CO)[C@H](C)C[C@H]2[C@@H]3CCC4=CC(=O)C=C[C@]4(C)[C@@]3(F)[C@@H](O)C[C@@]21C`, the Potency result in test [1], in test [2], in [5], in [14], in test [15] and in test [16] was “inactive” in each case. Further, the Potency entry in [8], in test [19], in test [17], in [9], in [11] and in [12] was “inactive” in each case. Moreover, the Potency result in test [18] is “inactive”. The compound was called inactive in test [3], in [7] and in test [10]. For the same compound, the max response in test [4] was 0.0182%.

As for `O=C1N(c2ccccc2)c2ccccc2C1(Cc1ccncc1)Cc1ccncc1`, the Potency entry in test [1], in test [2], in test [14], in test [6], in [15] and in test [8] was “inactive” each time. For the same compound, the Potency result in test [19], in test [17], in [9], in [11], in test [12] and in test [20] was “inactive” in each case. Besides, the Potency result in test [13] and in [18] was “inactive” each time. For the same compound, the call in test [3], in test [7] and in [10] was inactive. Moreover, the max response in test [4] is 5.52%.

Take `Cc1onc(-c2ccccc2)c1C(=O)Cl`: the Potency entry in [1], in test [2], in test [5], in test [6], in [8] and in [19] was “inactive” throughout. In addition, the Potency result in test [9], in test [11], in test [12], in [20] and in test [13] was “inactive” in each case. In addition, the call in [3], in test [7] and in test [10] was inactive. In addition, the max response in test [4] is 5.64%.
